# Assay outcomes: PubChem, National Center for Advancing Translational Sciences (NCATS)
# Pf Dd2 inh – blocks in vitro growth of P. falciparum Dd2 | P. falciparum Dd2 growth, SYBR Green, 72 h | Potency, µM (doses to about 28.9 µM), hits mostly inhibitors | 4.3% of 120,000 active; active = well fitted inhibition curve with a large enough effect; also: nearly all actives have a fitted effect of over 65% in size
#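 Readout: SYBR Green fluorescence, 485 nm excitation, 535 nm emission, after ~16 h lysis at 37C. Before that, Dd2-infected red cells (2.5% hematocrit) grew 72 h with compound, 29 uM top final concentration.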
# A number is an active result; n = inactive; [ ] = dose if it differs, or a comment. Many of the other results were omitted from the sample, so hits are more common in it than they were.
SMILES,Pf Dd2 inh
COc1ccc(Nc2cnc3ccc(-c4cccc(CO)c4)nn23)cc1,n
O=C(C1CC1)N1Cc2ccccc2NC(=O)C12CCNCC2,n
O=C(Cc1ccccc1)N1CCC2(COc3ccncc3S(=O)(=O)N2)C1 (configuration not stated),n
COc1ccc(C(=O)N2CCC3(CC2)NC(=O)N(c2cccc(F)c2)N3)cc1,11µM
COc1ccc(C(=O)NC[C@H]2O[C@H](Cc3cc(COc4ccccc4)on3)CC[C@@H]2O)cc1,n
CC1(C(=O)O)CCN(Cc2ccccc2)CC1,n
CS(=O)(=O)N1CCN(C(=O)C2CC(=O)N(c3n[nH]c4ccccc34)C2)CC1 (configuration not stated),n
CN(C)c1ccc(CNC(=O)C2CCN(Cc3cc4ccccc4n3Cc3ccccc3)CC2)cc1,11µM
COc1ccc(CN2CCCCC23Cc2ccccc2CNC3=O)cc1OC (configuration not stated),n
O=C(CSc1nc2c([nH]c3ccccc32)c(=O)n1-c1ccccc1)Nc1ccc2c(c1)OCO2,11.2µM
COc1cc(C(=O)N2CCN(c3cc(-c4ccc(Cl)cc4)[nH]n3)CC2)cc(OC)c1OC,n
COc1ccc(-c2[nH]nc3ncc(-c4ccc(C)cc4)nc23)cc1F,13µM
Cc1cnc(C2CC2)n1CC1CCNCC1,n
CCNC(=O)N1CCC(N2C(=O)C3(CCCC3)C2c2ccccc2)CC1 (configuration not stated),11.2µM
COc1cc2c(cc1OCc1ccccc1)N(C(=O)C(C)C)CC21CCN(C)CC1,n
COc1cccc(-n2c(=O)c3c(C)c(C(=O)N(C)C)sc3n(Cc3ccc(F)cc3Cl)c2=O)c1,n
Cc1cc(=O)n(CC(=O)Nc2ccc(Br)cc2)c(N2CCN(c3ccccc3)CC2)n1,n
Cc1ccnn1CC(=O)NCc1cccnc1Oc1cccc(C(F)(F)F)c1,n
COc1ccccc1N1CCN([C@H]2[C@@H]3OC[C@@H](O3)[C@@H](NCc3ccncc3)[C@@H]2O)CC1,n
Cc1ccc(Cn2c(CN3CCC(C(=O)NCCc4ccccc4)CC3)cc3ccccc32)cc1,7.9µM
Cc1ccc(C(=O)c2oc3ccccc3c2NC(=O)c2cc(-c3ccccc3)on2)cc1F,n
COc1cc2c(cc1OCc1ccccc1)N(C(=O)Cc1ccc3c(c1)OCO3)CC21CCN(C)CC1,n
Cn1nccc1C(=O)N1CC(c2ncc3c(-c4ccccc4)nccn23)C1,n
O=C(NC1CCCCC1)c1ccc2c(c1)sc1nc(-c3ccc(F)cc3)cn12,n
COc1cc(CNCCSc2nnnn2C)cc(Cl)c1OCc1ccccc1,n
SMILES,Pf Dd2 inh
OC1(c2csc(CN3CCOCC3)n2)CCN(Cc2ccc(C(F)(F)F)cc2)CC1,n
CC(=O)c1sc2c(c1C)c(=O)n(-c1ccc(Cl)cc1)c(=O)n2Cc1cc(=O)n2cc(Cl)ccc2n1,1.26µM
O=C(c1ccccc1F)N1CCCC(c2noc(COc3ccccc3)n2)C1 (configuration not stated),n
O=C1Nc2ccccc2CN(CC2CCOCC2)C12CCNCC2,n
COc1ccc(N2CC(c3noc(-c4ccc(Cl)cc4OC)n3)CC2=O)cc1 (configuration not stated),n
O=C(c1cc(F)ccc1F)N1CCCN(CCc2ccccc2)c2ccccc21,n
Cc1nc(C)c(-c2ccc(SCC(=O)Nc3ccc(Br)cc3)nn2)s1,n
N#Cc1cccc(-c2ccc3n(c2=O)C[C@H]2C[C@@H]3CN(C(=O)c3ccc(F)cc3)C2)c1,n
COc1cc(OC)cc(OCC2CN(Cc3cccc(C(F)(F)F)c3)C(=O)c3c(ccnc3-c3ccc(OCC(=O)O)cc3)O2)c1 (configuration not stated),n
CC(C)C[C@@H]1N[C@H](C(=O)NCCN(C)C)Cc2cn(Cc3ccncc3)c3cccc1c23,12.6µM
CCCN(CCC)Cc1ccc(C(=O)NCc2c(C)noc2C)cc1,n
COc1ccc(-c2cn(C)c(=O)n3cc(CN4CCNC(=O)C4)nc23)cc1,n
O=C(CSc1nc2c([nH]c3ccccc32)c(=O)n1-c1ccccc1F)Nc1ccccc1C(F)(F)F,10µM
NCCc1ccc(CN2CCC3(CC2)OCCCC3O)cc1 (configuration not stated),n
COc1ccc2c(c1)C1(CCN(S(=O)(=O)c3cccc(Cl)c3)C1)C(=O)N2C (configuration not stated),11.2µM
COc1ccc(-c2onc(C)c2C(=O)NCc2c(OC)cc(OC)cc2OC)cc1,n
COc1cccc(CN2C(=O)OC3(CCN(C(=O)c4ccn(C)n4)CC3)C2(C)c2cccnc2)c1 (configuration not stated),n
O=C(O)c1cc(C[C@H]2CNCC[C@H]2CC(=O)N2CCCCC2)no1,n
CC1=C(C(N)=O)C(c2ccc(F)cc2)n2nc(-c3ccc(N(C)C)cc3)nc2N1 (configuration not stated),10µM
O=C1N(C2CCNCC2)C(c2ccccc2)C12CCCC2 (configuration not stated),5.01µM
COc1ccc(-c2nnc3n2CCN(C(=O)c2ccccc2)C3)cc1,n
CCN1CCC(O)(c2csc(CN(CC)CC)n2)CC1,n
O[C@H]1[C@H](NCc2ccncc2)[C@H]2CO[C@H](O2)[C@@H]1N1CCC(Cc2ccccc2)CC1,n
COc1ccc(C(=O)N[C@H]2CO[C@H]3[C@@H]2OC[C@@H]3Nc2nccc(-c3cccs3)n2)cc1,n
O=C(c1ccccc1Cl)N1CCC2(CC1)NC(=O)N(Cc1ccccc1)C2=O,n
SMILES,Pf Dd2 inh
CCOc1ccc(CCNCc2c(C(=O)O)n(Cc3ccc(C)cc3)c3cc(OC)ccc23)cc1,11µM
CCNC(=O)N1CCc2cc(OC)c(OC)cc2C1CNC(=O)C1CC1 (configuration not stated),n
O=C1NC2(CCN(Cc3ccsc3)CC2)Oc2ccccc21,n
O=C1Nc2ccccc2CN(Cc2ccc(Cl)cc2)C12CCNCC2,7.1µM
COc1ccc(C(=O)NCC(=O)N2CCCCCCNC(=O)CC2c2ccccc2)c(OC)n1 (configuration not stated),8.9µM
COc1ccc(CC(=O)N2CCc3cc(OC)c(OC)cc3C2COc2ccc(F)cc2)cc1OC (configuration not stated),11.2µM
COc1ccc(-c2[nH]ncc2CN2CCCCCNC(=O)[C@@H]3CCC[C@@H]32)cc1,n
COc1cc(NS(=O)(=O)c2cc(Br)cc3c2N(C(=O)C2CC2)CC3)cc(OC)c1,n
COc1ccc(CNC(=O)[C@@H]2Cc3cn(CC4CC4)c4cccc(c34)[C@H](CC(C)C)N2)cc1,n
CCCS(=O)(=O)N1CCC2(CC1)CN(Cc1ccc(OC)cc1)C2=O,n
O=C1NCc2ccccc2CC12CCCN2C/C=C/c1ccccc1 (configuration not stated),n
CCOCCCNC(=O)N1CC(Oc2cccc(-c3nc(C)no3)c2)C1,n[5.79 µM]
Cc1cnc(C(=O)N[C@@H]2CCC[C@@H]2C(=O)Nc2cccc(F)c2C)cn1,n
CN(C)c1ccc(CN[C@H]2C[C@H]3C(=O)NC[C@@H](CCC(=O)N4CCCCC4)N3C2)cc1,n
COc1ccc(CNC(=O)c2cc(Nc3ccc(C)cc3C)nc3ccccc23)cc1,n
O=C1NC2(CCCN(Cc3cccnc3)C2)COc2ccccc21 (configuration not stated),n
O=C(C1CC=CCC1)N1CCc2[nH]nc(-c3ccc(C(F)(F)F)cc3)c2C1 (configuration not stated),n
Cc1cc(Cn2cc3c4c(cccc42)[C@H](CC(C)C)N[C@H](C(=O)NCCN2CCOCC2)C3)no1,n
